Test results: PubChem BioAssay (NCATS)
Records with an inconclusive call do not appear. Active and inactive are the calls of the source. The call rests on the fitted dose curve; in most records, active means well fitted cell-killing curve with a large enough effect; inconclusive means small, poorly fitted or top-dose-only effect; inactive means flat fitted curve, though single readings scatter.

Test: MultiTox-Fluor Cytotoxicity Assay - LYMP1-001 - Live Cells (AID 947)
Conditions: LYMP1-001 lymphoblastoid cells, live-cell protease fluorescence viability; series mostly up to 92.2 µM
Source text: NIH Chemical Genomics Center [NCGC]
NIH Molecular Libraries Screening Centers Network [MLSCN]
National Institutes of Environmental Health Sciences [NIEHS]
National Toxicology Program [NTP]
We have developed a 1536-well cell-based assay for quantitative high throughput screening (qHTS) against a number of cell lines to determine in vitro cytotoxicity of small molecules. This particular assay uses a human lymphoblastoid cell line (LYMP1-001) purchased from Coriell Institute.
NCGC Assay Protocol Summary:
The MultiTox-Fluor Cytotoxicity Assay (Promega) is a homogeneous method to simultaneously measure the relative number of live and dead cells in culture by detecting changes in cell membrane integrity. There are two fluorogenic peptide substrates in the assay reagent. Viable cells are determined when the cell-permeant substrate (GF-AFC) enters the cell and is cleaved by protease from live cells resulting in liberated fluorophore. This live-cell protease activity restricted to viable cells is proportional to cell number. The dead cells are determined by using fluorogenic cell-impermeant peptide substrate (bis-AAF-R110) which cleaved by dead cell proteases leaking from damaged cell membrane.
Using the MultiTox-Fluor Cytotoxicity Assay, the relative number of live cells was measured in the lymphoblastoid cell line with complete culture medium following compound treatment for 16 hours. The assay was performed in opaque black Kalypsys 1536-well plates. In the screen, tetraoctylammonium bromide was used as positive control. Library compounds were measured for their ability to cause acute toxicity in the cell line, as reflected by a decrease in live cell protease activity, in a concentration-dependent manner. […] AC50 values were determined from concentration-response data modeled with the standard Hill equation.
qHTS protocol for MultiTox-Fluor Cytotoxicity assay
[Step] [Parameter] [Value] [Description]
1. Reagent; 5 uL; 2500 lymphoblastoid cells/well
2. Time; 5 hr; 37 C incubation
4. Controls; 23 nL; Tetraoctylammonium bromide 6.4pM to 92 uM
5. Time; 16 hr; 37 C incubation
6. Reagent; 5 uL; MuliTox-Fluor Assay reagent
7. Time; 60 min; Room Temperature
8. Detection; live-cell fluorescence (Ex/Em=405/510); EnVision plate reader
Keywords: cell viability, cytotoxicity, lymphoblastoid cell line, fluorescence, NTPHTS, NTPHTS_NCGC, NIEHS, EPA, DSSTox, MLSMR, MLSCN, NIH Roadmap, qHTS, NCGC

Row | Compound | outcome
1 | CC(C)N=C=NC(C)C | inactive
2 | NC(N)=S | inactive
3 | O=[N+]([O-])c1cc(C(F)(F)F)ccc1Cl | inactive
4 | CCCCCO | inactive
5 | c1ccc2[nH]cnc2c1 | inactive
6 | C=C(C)C(=O)OCC(C)C | inactive
7 | O=C(O)c1ccc(Cl)cc1Cl | inactive
8 | C=C(C)OC(C)=O | inactive
9 | CC(=O)CCc1ccccc1 | inactive
10 | C[C@@H]1CC2(OC3C[C@@]4(C)C5=CC[C@H]6C(C)(C)C(O[C@@H]7OC[C@@H](O)[C@H](O)[C@H]7O)CC[C@@]67C[C@@]57CC[C@]4(C)C31)OC(O)C1(C)OC21 (stereo not given in full) | inactive
11 | Nc1ccccc1[N+](=O)[O-] | inactive
12 | CCCCC(CC)CO (stereo not given) | inactive
13 | O=[N+]([O-])c1ccc(CCO)cc1 | inactive
14 | Cc1cccc(Br)c1 | inactive
15 | CC=O | inactive
16 | Clc1cc(Cl)cc(Cl)c1 | inactive
17 | O=[N+]([O-])c1ccc2nc[nH]c2c1 | inactive
18 | CCC(C)=O | inactive
19 | C=CC(=O)OCCCC | inactive
20 | NS(=O)(=O)O | inactive

Row | Compound | outcome
21 | Cc1cccc2ccccc12 | inactive
22 | NC(=S)NNC(N)=S | inactive
23 | Nc1c(Cl)cc(Cl)cc1Cl | inactive
24 | C1CCOC1 | inactive
25 | CC(=O)Nc1ccc(C)cc1 | inactive
26 | Nc1ccc(Cl)cc1[N+](=O)[O-] | inactive
27 | O=C1OC(=O)c2c(Br)c(Br)c(Br)c(Br)c21 | inactive
28 | c1ccsc1 | inactive
29 | Cc1cccc(C)c1[N+](=O)[O-] | inactive
30 | CC(C)CO | inactive
31 | CC(=O)OCc1ccco1 | inactive
32 | NC(=O)NC(N)=O | inactive
33 | O=C(O)c1ccccc1C(=O)O | inactive
34 | O=Cc1cccc(Br)c1 | inactive
35 | O=[N+]([O-])c1ccc(Cl)cc1Cl | inactive
36 | CCCC(Cl)CCCC(Cl)CCC(Cl)CCC(Cl)CCC(Cl)CCCC(Cl)CCC (stereo not given) | inactive
37 | CC1CCC2CC1C2(C)C (stereo not given) | inactive
38 | Cc1ccccc1C(=O)O | inactive
39 | Nc1cc(Cl)c(N)c(Cl)c1 | inactive
40 | CCCCC(CC)COCC1CO1 (stereo not given) | inactive
